The list is not random: actives were taken first. Their share in the collection is about 19%.
SW480 rerep: inducers of DNA re-replication in SW480 colon cancer cells; Potency, µM (highest dose often 46.1 µM), without a hit: at the highest dose re-replication activation, most hits filed as activators; 1.8% of 340,000 active; AID 624297; SW480 DNA re-replication, Hoechst DNA content imaging, 48 h; also: potency is read from the fitted curve at half-maximal effect; % of control where 0% means no effect; nearly all actives have a fitted effect of over 55% in size
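DNA re-replication was detected as more nuclei of elevated Hoechst intensity after 48 hr exposure to compound (23 nL pinned per well of 250 cells).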
MCF10A rerep: induces DNA re-replication in MCF 10a normal breast cells | 2.9% of 350,000 active | MCF 10A DNA re-replication, Hoechst nuclear intensity, 48 h | Potency, µM (top dose mostly 46.1 µM), inactives show top-dose activity, positive = re-replication, actives largely listed as activators; also: potency is read from the fitted curve at half-maximal effect; % of control where 0% means no effect; nearly all actives have a fitted effect of over 50% in size
IL-1B inflam inh: blocks inflammasome-driven IL-1 beta release | THP-1 LPS/ATP IL-1B secretion, AlphaLISA, 16 h; hits give low values | activity change, % at 57.5 µM | 4.7% of 360,000 active | AID 743279; in the data active = activity change below about -50%; inconclusive = mostly about -30% to -49%; also: % is scaled to controls: 0 for no effect and ±100 for the full control effect
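THP-1 cells pretreated 1 hr with compounds (up to 57.5 uM final), then stimulated with LPS (250 ng/mL final) plus ATP (1.25 mM final); secreted IL-1B measured by AlphaLISA after 16 hr, decreased signal indicating inhibition.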
DT40 TDP1 no CPT: qHTS for Inhibitors of human tyrosyl-DNA phosphodiesterase 1 (TDP1): qHTS in cells in absence of CPT; DT40 Tdp1-/- hTDP1 cells, no CPT, ATP luminescence, 48 h; Potency, µM (titrated, usually from 46.2 µM), inactives show at the highest dose activity change, negative = growth inhibition, usual class: inhibitors; 15% of 420,000 active; also: potency is read from the fitted curve at half-maximal effect; % is scaled to controls: 0 for no effect and ±100 for the full control effect; nearly all actives have a fitted effect of over 55% in size
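Chicken DT40 Tdp1-/- cells complemented with human TDP1, screened without camptothecin (DMSO vehicle only), 400 cells/well. Compounds pin-transferred, cells incubated at 37 °C for at least 48 hr. Growth read as ATP-dependent luminescence (CellTiter-Glo, 30 min at RT).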
BCR signal inh: blocks chronic active B-cell receptor signaling | ABC-DLBCL IkBa-CBG/CBR reporter, luminescence ratio, 4 h | Potency, µM (series often up to 46.1 µM), for inactives: at the highest dose activity change, negative = inhibition, actives largely listed as inhibitors | 0.05% of 340,000 active | AID 493014; active = well fitted inhibition curve with a large enough effect in the signal ratio, with a control signal flat, not every such curve was filed as active; inconclusive = small, poorly fitted or top-dose-only effect, or effect the other way, or a change in a side signal; the % refers to the signal ratio;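 also: potency is read from the fitted curve at half-maximal effect; plate controls were basal doxycycline-induced cells for no effect and cells given 10 µM MG132 for full effect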
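Compounds up to 46 uM were incubated four hours with TMD8 cells whose green CBG68 luciferase is fused to IkappaBalpha; red CBR luminescence normalised the signal, and concentration-effect curves were fitted to fusion, red and ratio data.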
TDP1 cell CPT: growth inhibition of DT40 Tdp1-/-;hTDP1 cells with camptothecin (screen for TDP1 inhibitors); chicken DT40 Tdp1-/-;hTDP1 cells + 20 nM CPT, ATP luminescence, 48 h; Potency, µM (series often up to 46.2 µM), inactives show at the highest dose activity change, negative = growth inhibition, usual class: inhibitors; 12% of 420,000 active; AID 686979; also: potency is read from the fitted curve at half-maximal effect; % is scaled to controls: 0 for no effect and ±100 for the full control effect; nearly all actives have a fitted effect of over 55% in size
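Chicken DT40 Tdp1-/- cells stably complemented with human TDP1 were seeded at 400 cells/well in medium containing 20 nM camptothecin, exposed to pin-transferred compounds, and grown at 37 °C for at least 48 hr. Viability was read as ATP luminescence.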
Starred values were filed as active, the others as inactive; ? = inconclusive; . = no result shown; ! = a repeat was not active. Unless noted, calls follow the shape of the dose curve; as a rule, active = well fitted curve in the direction sought with a large enough effect; inconclusive = small, poorly fitted or top-dose-only effect, or another doubt; inactive = no such curve, though single readings can be large; an effect the other way counts as inactive or inconclusive.

SMILES | SW480 rerep | MCF10A rerep | IL-1B inflam inh | DT40 TDP1 no CPT | BCR signal inh | TDP1 cell CPT
COc1cccc(CNCCc2cccc(F)c2)c1OC | -4.5% | 4.8% | -8.5 | ? | ? | ?
CCOC(=O)c1ccc(NC(=O)c2cccn(Cc3ccc(C)cc3)c2=O)cc1 | . | . | . | -26.4% | 15.5% | ?
Cc1c(C(=O)N2CCC3(CC2)OCCO3)sc2ncnc(N3CCN(c4ccccn4)CC3)c12 | 2.9% | -3.3% | -80.7* | 16.4µM* | -7.8% | 20.6µM*
CCCNC(=O)N1[C@H]2CC[C@@H]1C(C(=O)OC)=C(c1cccc(OC)c1OC)C2 | -1.3% | -10.9% | 26.1 | -7.8% | . | -21.3%
CCCCCSc1cc(OC)c(CCN)cc1OC | 16.4µM* | ? | -27.5 | 2.91µM* | ? | 5.8µM*
CCOC(=O)c1nc2ccccc2c(=O)n1-c1ccc(C)cc1C | 5.0% | ? | -9.7 | 10.3µM* | 2.0% | 8.2µM*
C=C1CCC(O)C/C1=C\C=C1/CCCC2(C)C1CCC2C(C)CCCC(C)C (configuration not stated) | . | . | . | 26.6µM* | . | 23.7µM*
CN1CCCN(C(=O)COc2ccccc2Br)CC1 | 0.2% | 12.0% | 3.3 | -0.4% | -4.4% | 5.5%
CN(C)c1ccc(C=C2C(=O)NC(=O)NC2=O)cc1 | 3.0% | 5.7% | -5.3 | -6.1% | . | -16.0%
CCOC(=O)C(C#N)=C(c1ccccc1)c1ccccc1 | 0.2% | ? | . | ? | . | ?
CC(=O)C1(c2ccccc2)CCNCC1 | -7.3% | -2.9% | -11.7 | -11.5% | ? | -14.5%
C[C@H]1CNC(=O)c2c(C(=O)Nc3cccc(Cl)c3)ncn21 | . | . | 0.0 | ? | . | -7.2%
Cc1ccc(C)c(S(=O)(=O)c2nnn3c2nc(N2CCN(C)CC2)c2sccc23)c1 | . | . | . | ? | . | 16.4µM*
COCC(=O)O[C@]1(CCN(C)CCCc2nc3ccccc3[nH]2)CCc2cc(F)ccc2[C@@H]1C(C)C | ? | -55.1% | -25.3 | 16.4µM* | ? | 20.6µM*
O=NN(CCCl)C(=O)NCCCl | -4.6% | -6.3% | 32.9 | ? | 1.5% | ?
CC/C(=N\N1CCCCCC1)c1c(O)n(-c2ccc(C)cc2)c(=O)[nH]c1=O | 2.3% | -5.3% | -4.2 | ? | 11.1% | ?
COc1ccc2c3c1O[C@H]1C(=O)CC[C@H]4[C@@H](C2)N(C)CC[C@]314 | ? | -9.2% | -88.7* | ? | 0.8% | 20.8%
Cc1ccccc1-n1c(CNc2ccccc2)nc2ccccc2c1=O | ? | ? | 11.4 | ? | . | ?
c1ccc2c(CN3CCCCC3)c[nH]c2c1 | -13.1% | 23.6% | 0.0 | ? | ? | 8.2µM*
Cc1ccccc1-n1c(/C=C/c2c(C)[nH]c3ccccc23)nc2ccccc2c1=O | . | . | . | 1.84µM* | . | 2.06µM*
Cc1[nH]c2c(Cl)cccc2c(=O)c1CN1CCCCCC1 | -8.4% | 2.0% | 0.0 | -15.6% | 1.6% | ?
CCCSc1cc(OC)c(CCN)cc1OC | . | . | . | 2.91µM* | . | 1.84µM*
COc1cccc(NC(=O)c2cccn(Cc3ccccc3C)c2=O)c1 | . | . | . | 25.9µM* | . | ?
O=C(O)CN1C(=O)CN=C(c2ccccn2)c2cc(Cl)ccc21 | -5.0% | 25.1% | 39.5 | -7.4% | ? | -2.2%
C[C@@H](Cc1ccccc1)N(C)C | . | . | . | -17.0% | . | -15.5%
SMILES | SW480 rerep | MCF10A rerep | IL-1B inflam inh | DT40 TDP1 no CPT | BCR signal inh | TDP1 cell CPT
CCCNC(=O)c1cnn2c(C)c(Cc3c(C)cc(C)cc3C)c(C)nc12 | . | . | . | 1.84µM* | 2.0% | 3.66µM*
O=C(OCc1ccccc1)N1CCC2CC1c1cc(N3Cc4ccccc4-n4nncc4C3)ccc12 (configuration not stated) | . | . | -8.4 | 5.8µM* | . | 7.31µM*
CC1Oc2cc3c(-c4c(O)cc(O)c5c(O)c6c(cc45)OC(C)C(C)C6=O)c(O)cc(O)c3c(O)c2C(=O)C1C (configuration not stated) | 13µM* | -1.2% | ? | 0.116µM* | ? | 0.0164µM*
CCOc1cc2c(cc1OCC)-n1cccc1C(c1ccc(F)cc1)NC2 (configuration not stated) | 4.5% | ? | 0.0 | ? | -19.8% | ?
CN(C=O)CP(=O)(O)CN(C)C=O | -4.1% | -1.5% | 0.0 | -23.1% | -10.7% | 13.7%
COc1cc2c(cc1O)CC1c3c(cc(O)c(OC)c3-2)CCN1C (configuration not stated) | -6.5% | 2.4% | ? | -25.3% | ? | -28.3%
CN(C(=O)Cc1ccc(Cl)c(Cl)c1)[C@H](CN1CCCC1)c1cccc(N=C=S)c1 | . | . | . | 13.3µM* | . | 11.9µM*
COc1ccc(NC(=O)N2CC[C@@]3(CCCN(C(=O)Oc4ccccc4)C3)C2)cc1 | . | . | . | -2.0% | . | 8.4%
COc1cc2c(cc1/C=C/[N+](=O)[O-])OCO2 | ? | ? | -10.6 | 2.31µM* | ? | 5.8µM*
COc1cc(CCN)ccc1O | -36.7% | 1.0% | 17.1 | -5.5% | -5.2% | 7.9%
CC(C)(O)C1C2OC(=O)C1[C@]1(O)C[C@H]3O[C@]34C(=O)O[C@H]2[C@]14C (some centres not stated) (tested in a mixture with another compound) | -1.4% | 4.4% | . | . | . | .
C[n+]1c2ccccc2nc2ccc(NCCO)cc21 | ? | -1.8% | -9.7 | 10.3µM* | ? | 18.4µM*
O=C1NC(=S)NC(=O)C1Cc1ccccc1O | -5.9% | -5.8% | -14.0 | 8.1% | . | 8.7%
C[C@H]1[C@@H](OS(=O)(=O)O)C[C@@H]2C[C@H]([C@@H](O)c3cc(=O)[nH]c(=O)[nH]3)NC3=NC[C@H]1N32 | ? | ? | -23.2 | 3.66µM* | . | 2.31µM*
CCCCn1c(=O)c(C(=O)NCc2ccccc2)c(O)c2ccccc21 | 0.7% | -3.5% | 25.8 | 16.4µM* | 10.3% | ?
Cc1ccc(C(=O)C2CN(C)CC2C(=O)c2ccc(C)cc2)cc1 (configuration not stated) | 4.3% | ? | -19.5 | ? | 4.4% | -8.4%
Cc1ccccc1NC(=O)NCCN1CC1 | 7.9% | 5.4% | 5.7 | 7.31µM* | -1.8% | 4.11µM*

Screens (PubChem BioAssay)
